# Assay results published in PubChem BioAssay (NCATS).
# Inconclusive results are not listed. A number with no mark means an inactive call. Calls come from the whole dose curve; as a rule, active = well fitted activation curve with a large enough effect; inconclusive = small, poorly fitted or top-dose-only effect; inactive = flat fitted curve, though single readings scatter. Starred links: 1 amine or outer side, 2 acyl side, 3 side chain; linkers in the order of their positions; H or OH if unused. Positions of bridges follow the written chain, without caps; N, C: chain ends. Non-standard residues stand in square brackets, D forms with d. Residues, ends and D or L forms follow the SMILES beside them. ξ: configuration not given here. *: point of attachment. X3 = C[C@@H](Oc1ccc([C@H](N[*:1])C(=O)[*:2])cc1)[C@]1(/C=C\C(=O)[*:3])CO1; d(aIle) = CC[C@H](C)[C@@H](N)C(=O)O; X2 = CC(C)[C@@H](O)C(C)C(=O)*; ξNMeF = CNC(Cc1ccccc1)C(=O)O; ξT = CC(O)C(N)C(=O)O; ξS = NC(CO)C(=O)O
# Test: qHTS for Hypoxia signaling pathway (HIF-1) agonists against the NCATS CANVASS Library (AID 1347375); note: 0% is about no effect
# Conditions: HRE-bla ME-180 cells, HIF-1 beta-lactamase reporter, 17 h; series mostly up to 38.3 µM; activation: at the top concentration
# Text: Natural products and their derivatives continue to be wellsprings of nascent therapeutic potential. However, many laboratories have limited resources for biological evaluation, leaving their previously isolated or synthesized compounds largely or completely untested. To address this issue, the Canvass library of natural products was assembled (https://tripod.nih.gov/canvass), in collaboration with academic and industry researchers, for quantitative high-throughput screening (qHTS) across a diverse set of cell-based and biochemical assays. The pure (>85% purity by liquid chromatography/mass spectrometry [LC/MS]) Canvass library of 346 natural products were submitted by 45 academic laboratories and companies around the world. We collected pure natural products to circumvent deconvolution and structure elucidation due to time and resource limitations. The library was formatted into 1536-well plates and evaluated in 50 qHTS (in an 11-pnt concentration series) bioassays with broad scope of disease-relevant mechanisms. The resulting data set from 50 different assays was then systematically analyzed to identify overall trends and specific natural products with interesting biological activities. Reported herein are the results of each individual qHTS and their corresponding assay protocol. During hypoxic conditions, the cellular responses are regulated in large part through the activation of the heterodimeric transcription factor called hypoxia-inducible factor-1 (HIF-1). The assay used is a beta-lactamase reporter gene under control of the hypoxia responsive element (HRE) that has been stably integrated into ME-180 cells. This assay identifies inducers of the HIF-1-signaling pathway. The cytotoxicity of the compound library against HRE-bla ME-180 cell line was tested in parallel by measuring cell viability using CellTiter-Glo assay (Promega, Madison, WI) in the same assay wells. The compounds were also tested for auto fluorescence that may interfere with the biological target readout resulting in potential false positives and/or negatives. National Center for Advancing Translational Sciences (NCATS), Rockville, MD National Institute of Health (NIH), Bethesda, Maryland
# HIF-1 agonist assay protocol: HRE-bla ME-180 cells were dispensed at 2,000 cells per well in 6 uL of assay medium containing 0.5% dialyzed FBS into black wall/clear-bottom 1536-well plates using a Multidrop Combi (Thermo Scientific, Waltham, MA) dispenser. After the assay plates were incubated at 37C and 5% CO2 for 5 hrs, 23 nL of compounds dissolved in DMSO, positive controls or DMSO only was transferred to each well of the assay plate using a Pintool station (Kalypsys, San Diego, CA). The assay plates were incubated at 37C and 5% CO2 for 17 hrs. One uL of LiveBLAzerTM B/G FRET substrate (CCF4-AM) (Life Technologies) was added to each well using a Flying Reagent Dispenser (Aurora Discovery, San Diego, CA). After 2 hr incubation at room temperature, fluorescence intensity (405 nm excitation, 460 nm and 530 nm emissions) was measured using an Envision plate reader (PerkinElmer, Shelton, CT). To assess cell viability (and for data normalization), 4uL of CellTiter-Glo (Promega) was added to the assay plate using the BioRAPTR dispenser and incubated at room temperature for 30 min. Luminescence signal was obtained using the ViewLux microplate reader (PerkinElmer) using a clear emission mirror, and a 15 sec exposure time, 1x binning settings.
row,Compound,activation
1,CC[C@]12C=CCN3CC[C@]4(C(=C(C(=O)OC)C1)Nc1ccccc14)[C@@H]32,1.56%
2,CO[C@@H](/C=C/CC/C=C/C(=O)O)[C@@H](O)[C@H](C)/C=C(\C)[C@H](O)[C@H](C)C(=O)CCCC1CC(=O)NC(=O)C1,2.31%
3,c1ccc2nc3c(cc2c1)[nH]c1ccccc13,10.2%
4,CCC(=O)N[C@@H](C[C@H](C)C(Cl)(Cl)Cl)C(=O)N1C(=O)C=C(OC)[C@@H]1C[C@H](C)C(Cl)Cl,2.62%
5,CCCCC1CC[C@H]2CCCC(CCC)N12 (stereo partly drawn),3.15%
6,C=C[C@]12C=CCN3CC[C@@]4(c5ccccc5NC(=O)[C@@H]4C1)[C@@H]32,-1.15%
7,CCCC[C@@H]1CC[C@H]2CCCC(CCCO)N12 (stereo partly drawn),0.368%
8,CO[C@H]1[C@H](O[C@H]2CC[C@]3(C=O)[C@H]4CC[C@]5(C)[C@@H](C6=CC(=O)OC6)CC[C@]5(O)[C@@H]4CC[C@]3(O)C2)O[C@H](C)[C@H](O)[C@@H]1OC,-0.768%
9,C1=C2CCCN[C@H]2C2CC1[C@H]1CCCCN1C2 (stereo partly drawn),1.01%
10,CO[C@H]1C[C@H](O[C@H]2[C@@H](O)C[C@H](O[C@H]3CC[C@]4(C=O)[C@H]5CC[C@]6(C)C(C7=CC(=O)OC7)CC[C@]6(O)[C@@H]5CC[C@]4(O)C3)O[C@@H]2C)O[C@H](C)[C@H]1O[C@H]1C[C@@H](OC)[C@@H](O[C@@H]2O[C@H](CO)[C@@H](O)[C@H](O)[C@H]2O)[C@@H](C)O1 (stereo partly drawn),-3.06%
11,CC[C@H](C)[C@H]1NC(=O)[C@@H](NC(=O)C(C)[C@H](O)C(C)C)[C@@H](C)OC(=O)C2COC(=O)CNC(=O)/C=C\[C@]3(CO3)[C@@H](C)Oc3ccc(cc3)[C@H](NC1=O)C(=O)N(C)C(Cc1ccccc1)C(=O)NC(C(C)O)C(=O)N2 (stereo partly drawn) (X2-T[d(aIle)][X3][ξNMeF][ξT][ξS]; ester 1-C; linker 3-6 via G),-3.29% [at 22.9 µM]
12,CCCC[C@@H](C)/C=C1/CN2CCC[C@H]2[C@@](C)(O)[C@@H]1O,-0.532%
13,C[C@]12CC(O)C3[C@@H](CC[C@@H]4C[C@@H](O)CC[C@]34CO)[C@@]1(O)CC[C@@H]2C1=CC(=O)OC1 (stereo partly drawn),-2.06%
14,C/C(=C\[C@H](C)C(=O)C[C@H](O)CC1CC(=O)NC(=O)C1)[C@@H]1OC(=O)/C=C/CC/C=C/C=C/[C@@H]1C,3.21%
15,CO[C@H]([C@@H](C)[C@H]1O[C@]1(C)C[C@H](C)/C=C/C=C(\C)[C@H]1O[C@@H](CC(=O)O)CC[C@@H]1C)[C@@H](C)O,2.58%
16,C/C=C1/CN2CC[C@]34C(=C(C(=O)OC)[C@H]1C[C@H]23)Nc1ccccc14,-0.87%
17,COC1=C(C2=C(OC)C(=O)c3cc4c(c(O)c3C2=O)C(=O)O[C@H](C)C4)C(=O)c2c(cc3c(c2O)C(=O)O[C@H](C)C3)C1=O,1.48% [at 12.8 µM]

row,Compound,activation
1,C[C@]12CCC3[C@@H](CC[C@@H]4C[C@@H](O)CC[C@]34CO)[C@@]1(O)CC[C@@H]2C1=CC(=O)OC1 (stereo partly drawn),-0.819%
2,C/C=C1/CN2C3CC1C1=CCC(=O)N4c5ccccc5[C@@]3(C[C@@H]2C2=C[C@H]3C5CC6N(CC[C@@]67c6ccccc6N(C2=O)[C@@H]37)C/C5=C/C)[C@H]14 (stereo partly drawn),9.15%
3,C/C=C1/CN2CC[C@@]34c5ccccc5N(C)[C@@H]3[C@@H]2C[C@@H]1[C@H]4C(=O)OC,4.18%
4,CC(C)CC1C(=O)O[C@H](C(C)C)C(=O)N(C)C(CC(C)C)C(=O)O[C@@H](C(C)C)C(=O)N(C)C(CC(C)C)C(=O)O[C@H](C(C)C)C(=O)N(C)C(CC(C)C)C(=O)O[C@@H](C(C)C)C(=O)N1C (stereo partly drawn),3.5%
5,C[C@]12CC(O)C3[C@@H](CCC4C[C@@H](O)CC[C@@]43CO)[C@@]1(O)CC[C@@H]2C1=CC(=O)OC1 (stereo partly drawn),-0.413%
6,C=C[C@H]1CN2CCc3c([nH]c4cccc(OC)c34)[C@@H]2C[C@@H]1/C(=C\OC)C(=O)OC,2.52%
7,C[N+](C)(C)CCc1c[nH]c2ccccc12,0.745%
8,CC[C@@H]1CN2CCC3(Nc4cccc(OC)c4C3=O)[C@@H]2C[C@@H]1/C(=C\OC)C(=O)OC (stereo partly drawn),5.25%
9,C=CC(C)(C)[C@@]12C[C@H]3C(=O)N/C(=C\c4cnc[nH]4)C(=O)N3[C@@H]1Nc1ccccc12,2.49%
10,C=CC(C)(C)[C@@]12C[C@H]3C(=O)N/C(=C/c4cnc[nH]4)C(=O)N3[C@@H]1Nc1ccccc12,4.28%
11,CC[C@@H]1CN2CCc3c([nH]c4cccc(OC)c34)[C@@H]2C[C@@H]1/C(=C\OC)C(=O)OC,-1.94%
12,C/C=C(\C)C(=O)O[C@@H]1[C@@H](O)[C@@H]2O[C@H]3[C@H](O[C@@H](CCCCC)CCCCCCC(=O)CCC(=O)OC[C@@H](O2)[C@H]1OC(=O)/C=C/c1ccccc1)O[C@H](C)[C@H](OC(C)=O)[C@@H]3O,2.65%
13,CC[C@H]1CN2CCc3c([nH]c4cccc(OC)c34)[C@@H]2C[C@@H]1/C(=C\OC)C(=O)OC,0.569%
14,O[C@H]1C=C[C@@]23CCN(Cc4cc5c(cc42)OCO5)[C@@H]3C1,1.86%
15,C/C=C/[C@@H]1[C@H]2C[C@@H](C)CC[C@@H]2C(C)=C[C@H]1C(=O)c1c(O)c(-c2ccc(O)cc2)c[nH]c1=O,-1.7%
16,CO[C@@]12c3c(C)cc(O)c4c(=O)occ(c34)C(=O)[C@@H]1[C@]13COC(=O)c4c(O)cc(C)c(c41)C(=O)[C@H]2[C@@H]3OC(C)=O,-4.21%
